Potency, outcome and activity change, positive = activation data for seven compounds are collected here from PubChem BioAssay (Tox21).

Several values for one entry are separate records, joined by “and”; a condition that tells them apart may be missing. Equal entries are not always repeated. Results filed as inconclusive are left out. A structure can be active in one record and inactive in another. Activity calls are given as the source filed them. Unless noted, calls come from the whole dose curve; as a rule, active = well fitted curve in the direction sought with a large enough effect in the repeat runs; inconclusive = weak or mixed curves; inactive = no such curve, though single readings can be large; an effect the other way counts as inactive or inconclusive.

A short description of assay [1]: qHTS assay to identify small molecule agonists of the constitutive androstane receptor (CAR) signaling pathway - cell viability counter screen (AID 1224836). Note: nearly all actives have a fitted effect of over 45% in size. In outline: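 23 h treatment, 37 C, 5% CO2. Cell line: HepG2 stably expressing hCAR with a CYP2B6-2.2kb construct. Co-treatment: PK11195, 0.75 uM final. Read-out: CellTiter-Fluor fluorescence intensity.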
In general terms: In qHTS, concentration-response curves come from the screen itself.

Assay [2] is described as follows: qHTS assay to identify small molecule antagonists of the constitutive androstane receptor (CAR) signaling pathway - cell viability counter screen (AID 1224837). Note: nearly all actives have a fitted effect of over 45% in size. In a few lines:
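Multiplexed cytotoxicity read-out for the CAR antagonist screen: double-stable HepG2-CYP2B6-hCAR cells co-treated with 50 nM CITCO (final) and compound over 15 concentrations, incubated 23 hr, then assessed by CellTiter-Fluor fluorescence.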

Assay [3] can be described thus: qHTS assay to identify small molecule antagonists of the estrogen related receptor signaling pathway with the pleiotropic PPARgamma coactivator (PGC) from Tox21 10K library - cell viability counter screen (AID 1224840; active = well fitted cell-killing curve with a large enough effect in the repeat runs, not every such curve was filed as active; note: nearly all actives have a fitted effect of over 40% in size). In a few lines: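 Step one, plate 2,000 PGC/ERR cells per well; step two, incubate 6 h at 37 C/5% CO2; step three, pin-transfer compounds; step four, incubate 17.5 h; step five, add CellTiter-Fluor and read fluorescence after 30 min.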

Assay [4] deals with Thyrotropin receptor (Homo sapiens) (UniProt P16473). Nature of the assay: qHTS assay to identify small molecule agonists of the thyroid stimulating hormone receptor (TSHR) signaling pathway (AID 1224843; calls by dose curve; note: nearly all actives have a fitted effect of over 45% in size). In a few lines: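 HEK293 cells stably bearing the thyrotropin receptor were plated at 800 cells/well and challenged with compound (30 min, RT). Accumulated cAMP was quantified via cAMP-d2 competing for cryptate-tagged antibody.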

A short description of assay [5]: qHTS assay to identify small molecule agonists of the hypoxia (HIF-1) signaling pathway - cell viability counter screen (AID 1224844; calls by dose curve; note: nearly all actives have a fitted effect of over 50% in size). In a few lines:
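Tox21 10K compounds were added to HRE-bla ME-180 cells (0.5% dialyzed FBS) and incubated 17 hrs at 37C; ATP-based CellTiter-Glo luminescence then reported cell viability in the same wells.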

Assay [6] is described as follows: qHTS assay to identify small molecule agonists of H2AX (AID 1224845; active = well fitted activation curve with a large enough effect in the signal ratio in the repeat runs, not every such curve was filed as active; the % refers to the signal ratio; note: potency is the fitted concentration of half-maximal effect). In outline:
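Phospho-H2AX Ser139 measured by HTRF (ex 320 nm; em 665 and 620 nm) after 24 hr antibody incubation. Compounds, 15 concentrations, 0.76% DMSO, were applied to CHO-K1 cells for 3hr at 37C before lysis.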

The nature of assay [7]: qHTS assay to identify small molecule agonists of the hypoxia (HIF-1) signaling pathway (AID 1224846; active = well fitted activation curve with a large enough effect in the signal ratio in the repeat runs, not every such curve was filed as active; the % refers to the signal ratio). In outline:
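Steps: seed ME-180 HRE-bla cells (2,000/well, 0.5% dialyzed FBS); incubate 5 hrs at 37C; pin-transfer compounds or DMSO; incubate 17 hrs; add LiveBLAzer B/G substrate CCF4-AM; measure reporter activation by FRET.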

Assay [8] in a line: qHTS assay to identify small molecule agonists of H2AX - cell viability counter screen (AID 1224847; calls by dose curve; note: top concentration of the series differs between compounds; nearly all actives have a fitted effect of over 30% in size). In outline: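 Compounds tested at 15 concentrations were incubated 3 hr at 37C with wild-type CHO-K1 cells; cellular ATP-based luminescence (CellTiter-Glo) indicated viability.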
Assay [9] can be described thus: qHTS RealTime-Glo MT Cell Viability Assay in HepG2 cells - 24 hour (AID 1224867). Note: nearly all actives have a fitted effect of over 50% in size. In a few lines:
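HepG2 suspension premixed with RealTime-Glo reagents is plated at 600 cells per well and left 5 h at 37 C/5% CO2. Compounds in DMSO then go in, and bioluminescence reflecting viable cell number is recorded over 40 h.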

Assay [10] in a line: A CellTox Green Cytotoxicity Assay to monitor cytotoxicity in HEK293 cells - 0 hour (AID 1224869). Note: nearly all actives have a fitted effect of over 50% in size. In outline: (§1)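 Cytotoxicity was tracked continuously in HEK293 cells by a DNA-binding dye excluded from viable cells. Compounds were transferred in DMSO 5 h after seeding; fluorescence was recorded at intervals up to 40 h.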
The nature of assay [11]: qHTS RealTime-Glo MT Cell Viability Assay in HepG2 cells - 40 hour (AID 1224870). Note: nearly all actives have a fitted effect of over 50% in size. In a few lines:
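Real-time viability: cells seeded at 600 per well together with NanoLuc and cell-permeant prosubstrate, compounds added after 5 h incubation. Luminescence tracked at 0, 8, 16, 24, 32 and 40 h of exposure.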

The target of assay [12] is Nuclear receptor subfamily 1 group I member 3 (Homo sapiens) (UniProt Q14994). Nature of the assay: qHTS assay to identify small molecule antagonists of the constitutive androstane receptor (CAR) signaling pathway (AID 1224838). Note: nearly all actives have a fitted effect of over 40% in size. In a few lines: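 Compounds were titrated across 15 concentrations onto HepG2 cells double-stably expressing hCAR and a CYP2B6-2.2kb reporter, together with 50 nM CITCO (final). After 24 h at 37 C, luciferase activity was measured by luminescence.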

A short description of assay [13]: qHTS assay to identify small molecule antagonists of the estrogen related receptor signaling pathway with the pleiotropic PPARgamma coactivator (PGC) from Tox21 10K library (AID 1224841; call rule not given here). In outline:
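Antagonism in this quantitative HTS is taken from loss of luciferase signal in PGC/ERR cells. Cells (2,000/well) are treated with compounds in DMSO after a 6 h settling period and read by One-Glo luminescence after 18 h.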

Assay [14] is described as follows: qHTS assay to identify small molecule agonists of the estrogen related receptor signaling pathway with the pleiotropic PPARgamma coactivator (PGC) from Tox21 10K library (AID 1224842). Note: nearly all actives have a fitted effect of over 15% in size. In a few lines:
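Luminescence from One-Glo (30 min, room temperature) measured after PGC/ERR cells had 18 h at 37 C with pinned compound (23 nL in DMSO). Cells had been seeded at 2,000 per well and pre-incubated 6 h.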

Assay [15] in a line: qHTS assay to identify small molecule antagonists of the estrogen related receptor (ERR) signaling pathway from Tox21 library (AID 1224848). Note: nearly all actives have a fitted effect of over 50% in size. In outline: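 Reading was by luminescence 30 min after ONE-Glo addition. Before that, ERR cells at 2,000 per well had rested 6 h at 37 C/5% CO2 and then received pin-tooled compounds in DMSO for 18 h at 37 C.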
Assay [16] can be described thus: qHTS assay to identify small molecule agonists of the estrogen related receptor (ERR) signaling pathway from Tox21 library (AID 1224849; calls by dose curve; note: nearly all actives have a fitted effect of over 15% in size). Particulars: ERR reporter cell line, ONE-Glo luciferase, 18 h. In a few lines:
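Agonist signal is luciferase luminescence from an ERR reporter cell line treated 18 h at 37 C with DMSO-dissolved compounds, read 30 min after ONE-Glo addition at room temperature.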

A short description of assay [17]: qHTS RealTime-Glo MT Cell Viability Assay in HEK293 cells - 32 hour (AID 1224868). Note: nearly all actives have a fitted effect of over 50% in size. Note: potency is the fitted concentration of half-maximal effect. In outline: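 Reads taken at 0, 8, 16, 24, 32 and 40 h from the same wells. HEK293 cells (600/well) carried RealTime-Glo reagents from seeding, with compound added after a 5 h settle at 37 C.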
Assay [18] is described as follows: A CellTox Green Cytotoxicity Assay to monitor cytotoxicity in HEK293 cells - 40 hour (AID 1224871). Note: nearly all actives have a fitted effect of over 45% in size. In outline:
as §1
% is set by controls: 0 for no effect and ±100 for the full control effect.

Sequence of Nuclear receptor subfamily 1 group I member 3 (Homo sapiens) (Q14994 whole entry, looked up): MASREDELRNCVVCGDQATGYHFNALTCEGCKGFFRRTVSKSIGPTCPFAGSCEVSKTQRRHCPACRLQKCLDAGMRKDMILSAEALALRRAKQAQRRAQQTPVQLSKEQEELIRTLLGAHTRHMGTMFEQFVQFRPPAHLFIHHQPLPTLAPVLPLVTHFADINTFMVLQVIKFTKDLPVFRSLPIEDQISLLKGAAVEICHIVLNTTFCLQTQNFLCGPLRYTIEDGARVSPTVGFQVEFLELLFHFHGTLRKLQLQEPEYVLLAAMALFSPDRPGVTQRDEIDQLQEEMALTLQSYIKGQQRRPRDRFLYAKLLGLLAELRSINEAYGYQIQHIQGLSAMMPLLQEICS
Sequence of Thyrotropin receptor (Homo sapiens) (P16473 whole entry, looked up): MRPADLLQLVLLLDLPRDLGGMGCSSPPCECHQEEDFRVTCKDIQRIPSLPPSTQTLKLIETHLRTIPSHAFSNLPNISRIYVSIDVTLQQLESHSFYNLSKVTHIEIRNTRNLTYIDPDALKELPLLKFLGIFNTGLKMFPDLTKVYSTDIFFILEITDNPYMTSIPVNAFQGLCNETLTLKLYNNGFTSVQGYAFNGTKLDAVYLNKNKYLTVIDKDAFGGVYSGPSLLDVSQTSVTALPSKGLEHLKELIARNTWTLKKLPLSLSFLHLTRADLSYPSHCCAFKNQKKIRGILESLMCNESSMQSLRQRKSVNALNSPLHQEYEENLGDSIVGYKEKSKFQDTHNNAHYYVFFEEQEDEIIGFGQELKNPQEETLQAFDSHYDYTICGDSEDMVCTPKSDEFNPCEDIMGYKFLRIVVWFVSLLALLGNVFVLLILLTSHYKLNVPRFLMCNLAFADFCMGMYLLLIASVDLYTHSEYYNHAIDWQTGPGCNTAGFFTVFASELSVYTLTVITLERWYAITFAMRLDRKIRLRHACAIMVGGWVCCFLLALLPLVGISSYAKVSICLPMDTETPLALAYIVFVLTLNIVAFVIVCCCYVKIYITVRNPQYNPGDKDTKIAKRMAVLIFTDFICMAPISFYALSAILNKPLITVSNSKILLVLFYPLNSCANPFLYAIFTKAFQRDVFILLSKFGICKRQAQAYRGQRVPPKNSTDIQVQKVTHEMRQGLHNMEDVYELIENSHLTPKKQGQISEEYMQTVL

For the compound `O=C1NS(=O)(=O)c2ccccc21`, the Potency result in [1], in assay [2], in [3], in assay [4], in assay [5] and in assay [6] was “inactive” each time. Moreover, the Potency entry in assay [8], in assay [9], in assay [10] and in [11] was “inactive” each time. Further, in assay [7], the compound was called inactive.

For the compound `CN(C)C(=O)Nc1ccc(Cl)c(Cl)c1`, the Potency result in assay [1], in assay [2], in assay [12], in assay [3], in assay [13] and in [14] was “inactive” each time. The Potency entry in assay [4], in assay [6], in [15], in [9], in assay [17] and in assay [10] was “inactive” throughout. The Potency result in assay [11] is “inactive”. In assay [7], the result was inactive. Further, the activity change, positive = activation in assay [16] (at 42.5 µM (top of the series)) is -0.767% (inactive); in assay [16] (at 92.4 µM (top of the series)), -14.1% (inactive) and -8.37% (inactive).

With `CCCCC1(COC(=O)CCC(=O)O)C(=O)N(c2ccccc2)N(c2ccccc2)C1=O`, the Potency entry in assay [1], in assay [2], in assay [3], in assay [13], in assay [14] and in assay [4] was “inactive” throughout. In addition, the Potency entry in assay [5], in assay [6], in [8], in assay [15], in assay [9] and in assay [17] was “inactive” throughout. Moreover, the Potency entry in [10], in assay [11] and in assay [18] was “inactive” in each case. Besides, the activity change, positive = activation in assay [16] (at 42.5 µM (top of the series)) is -6.77% (inactive); in assay [16] (at 92.4 µM (top of the series)), 3.58% (inactive) and -11.1% (inactive).

`CC(=O)Nc1c(I)c(NC(C)=O)c(I)c(C(=O)O)c1I`: the Potency result in assay [1], in assay [2], in [3], in assay [4], in assay [5] and in [6] was “inactive” in each case. For the same compound, the Potency entry in [9], in [10], in [11] and in assay [18] was “inactive” in each case.

As for `CCN(CC)C(=O)c1cccc(C)c1`, the Potency result in assay [1], in assay [2], in assay [3], in [13], in assay [14] and in assay [4] was “inactive” throughout. Besides, the Potency entry in [5], in assay [6], in assay [8], in assay [15], in assay [9] and in assay [10] was “inactive” throughout. The Potency result in assay [11] and in [18] was “inactive” in each case. Besides, the compound was classed as inactive in [7]. Moreover, the activity change, positive = activation is 5.47% (inactive) in assay [16] (at 42.5 µM (top of the series)); 0.249% (inactive) and -23.9% (inactive) in assay [16] (at 92.4 µM (top of the series)).

For the compound `CCOc1ccc(NC(C)=O)cc1`, the Potency result in assay [1], in [2], in [3], in assay [13], in assay [14] and in assay [4] was “inactive” in each case. The Potency result in [5], in [6], in assay [8], in assay [15], in assay [9] and in [10] was “inactive” throughout. For the same compound, the Potency result in assay [11] was “inactive”. In assay [7], the compound was classed as inactive. Also, the activity change, positive = activation in [16] (at 42.5 µM (top of the series)) was 9.79% (inactive); in [16] (at 92.4 µM (top of the series)), 9.07% (inactive) and -21.8% (inactive). In [17], the Potency entry is “inactive and 24.5 µM (active)”.

As for `F[B-](F)(F)F`, the Potency result in assay [1], in assay [2], in assay [3], in assay [4], in assay [5] and in [8] was “inactive” throughout. Further, the Potency entry in assay [9], in [17], in [10] and in assay [11] was “inactive” in each case. Besides, the Potency entry in [6] was “inactive and 115 µM (active)”. Besides, in assay [7], the call was inactive.
